Rows were chosen to be rich in hits. Some 8.1% of all compounds tested hit in one or more screens of this group.
ELG1 repair inh: ELG1-dependent DNA repair inhibition. HEK293T ELG1-luciferase reporter, luminescence, 16 h; DNA damage induced by 5-fluorouridine. Potency, µM (highest dose often 46.1 µM), usual class: inhibitors. 330,000 tested, 2.3% active; note: nearly all actives have a fitted effect of over 55% in size
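Cells (2,000 per well) received 5-fluorouridine plus test compound or DMSO and were incubated 16 hr at 37 °C, 5% CO2. Luciferase activity was read by luminescence 30 min after ONE-Glo addition; signal suppression marked inhibition of damage-induced ELG1 function.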
KB-3-1 tox: KB-3-1 parental cell cytotoxicity. KB-3-1 viability, CellTiter-Glo ATP luminescence, 72 h. Potency, µM (series often up to 46.1 µM), actives largely listed as cytotoxic. 400,000 tested, 1.4% active; note: nearly all actives have a fitted effect of over 60% in size
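Multi-concentration cytotoxicity screen in KB-3-1 cells grown in DMEM lacking phenol red with 10% FBS. After 72 h at 37 °C with compound, ATP-dependent luminescence was recorded.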
SW480 rereplic: DNA re-replication induction in SW480 cells; SW480 DNA re-replication, Hoechst DNA content imaging, 48 h; Potency, µM (doses to about 46.1 µM), usual class: activators; 340,000 tested, 1.8% active; AID 624297; note: nearly all actives have a fitted effect of over 55% in size
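250 cells/well; 23 nL cpd via pin tool; 48 hr, 37 C, 5% CO2; Hoechst 40 min; imager read of total nuclear intensity, ex 405/em 500-530 nm.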
MCF10A rereplic: induces DNA re-replication in MCF 10a normal breast cells; MCF 10A DNA re-replication, Hoechst nuclear intensity, 48 h; Potency, µM (top dose mostly 46.1 µM), hits mostly activators; 350,000 tested, 2.9% active; AID 624296; note: nearly all actives have a fitted effect of over 50% in size
KB-V1 MDR tox: kills drug-selected multidrug resistant KB-V1 cells | KB-V1 MDR cells viability, CellTiter-Glo, 72 h | Potency, µM (top dose mostly 46.1 µM), usual class: cytotoxic | 400,000 tested, 3.4% active | AID 1347076; note: nearly all actives have a fitted effect of over 60% in size
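Luminescent ATP read-out (CellTiter-Glo, 10 min) measures survival of drug-selected KB-V1 MDR cells after 72 h, 37 degrees C compound exposure. Medium: phenol-red-free DMEM, 10% FBS. Values from fitted concentration-response curves.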
Numbers stand for hits; i = inactive; ? = inconclusive; nt = no result given; ! = a repeat was not active; [ ] = dose if it differs, or a comment. Calls come from the whole dose curve; as a rule, active = well fitted curve in the direction sought with a large enough effect; inconclusive = small, poorly fitted or top-dose-only effect, or another doubt; inactive = no such curve, though single readings can be large; an effect the other way counts as inactive or inconclusive.

SMILES	ELG1 repair inh	KB-3-1 tox	SW480 rereplic	MCF10A rereplic	KB-V1 MDR tox
CN(CC(=O)Nc1ccc(Cl)cc1)C(=O)CCc1nc2sc3c(c2c(=O)[nH]1)CCCC3	i	i	?	18µM	i
N#CC1=C(N)Oc2cc(Nc3ccccc3)ccc2C1c1ccncc1 (stereo unspecified)	i	?	16.4µM	?	i
C[C@@H]1CN([C@@H](C)CO)S(=O)(=O)c2ccc(Br)cc2O[C@H]1CN(C)C(=O)c1ccc2c(c1)OCO2	nt	i	nt	nt	i
COc1ccccc1CNC(=O)c1cnn2c(C(F)F)cc(C)nc12	23µM	i	i	i	i
COCCSc1nnc(NC(=O)CCS(=O)(=O)c2ccccc2)s1	i	i	?	?	i
Cc1ccc(Cl)cc1NC(=S)N/N=C/c1cccc2ccccc12	?	5.8µM	8.2µM	8.2µM	2.1µM
CCOC(=O)c1nn(-c2ccc(F)cc2)cc1O	?	i	i	i	i
CC1(C)CC(=O)c2cnc3c(C#N)cnn3c2C1	i	i	i	i	?
Cc1cc(/C=C2\Cc3ccccc3C2=O)c(C)n1-c1ccccc1	?	i	?	21µM	i
CC(=O)Nc1cccc(NC(=O)c2ccc(C(=O)Nc3cccc(NC(C)=O)c3)nc2)c1	?	i	i	i	i
CCCc1ccc(-c2ccc(F)c(N)c2)nc1	?	i	i	i	i
COc1ccc(C2=CC(c3ccc(F)cc3)n3nnnc3N2)cc1 (stereo unspecified)	i	i	15µM	23µM	i
O=C(COC(=O)c1cc(Br)c(Br)s1)NCCC1=CCCCC1	i	i	i	i	i
O=c1[nH]c2ccccc2nc1/C=C/c1ccc(Cl)cc1	?	i	21µM	18µM	i
Cc1ccc2[nH]c(CSc3nnc(COc4ccccc4C)n3C)cc(=O)c2c1	nt	?	nt	nt	i
COc1ccc(N2CCN(C(=O)CCC(=O)c3cc(C)sc3C)CC2)cc1	i	i	i	i	i
Cc1cccc(C2C=C(c3ccc(C)c(C)c3)Nc3nnnn32)c1 (stereo unspecified)	nt	21µM	nt	nt	?
COc1cc(/C=C2\SC(N)=NC2=O)cc(OC)c1	i	i	i	?	i
CCn1c(-c2ccc[nH]c2=O)nc2ccccc21	i	i	i	i	i
COc1ccccc1N1CCN(C(=O)c2c(C)noc2C)CC1	i	i	i	i	i
CCCCCCSc1cccc(-c2nc3ccc(Cl)cn3c2NCc2ccccc2)c1	i	i	i	21µM	?
COc1cccc2[nH]c3c(N4CCN(Cc5ccc6c(c5)OCO6)CC4)ncnc3c12	23µM	nt	nt	nt	nt
Cc1ccc(C(=O)N(CC(=O)Nc2sc(C)c(C)c2C(N)=O)C2CCCC2)cc1	?	i	i	?	?
O=C(NCCc1ccccc1)c1nc2c(nnn2Cc2ccccc2Cl)c(=O)[nH]1	i	i	i	i	14.6µM
COc1cc2ncnc(NCc3ccc(C)cc3)c2cc1OC	?	i	i	?	i
SMILES	ELG1 repair inh	KB-3-1 tox	SW480 rereplic	MCF10A rereplic	KB-V1 MDR tox
O=C(NCCC1=CCCCC1)C1CCN(S(=O)(=O)N2CCOCC2)CC1	i	i	i	i	i
Cn1cc(C2NC(=O)c3ccccc3N2)c2ccccc21 (stereo unspecified)	nt	1.16µM	5.8µM	2.91µM	1.46µM
Cc1ccc(/C=N/NC(=O)c2cc(-c3ccncc3)nc3ccccc23)o1	i	5.8µM	?	?	i
COc1ccccc1NC(=O)c1sc2nc(-c3ccco3)ccc2c1N	?	i	i	15µM	i
CCCn1c2ccccc2c2cnn(CC(=O)NCc3cc(OC)ccc3OC)c(=O)c21	nt	i	nt	nt	i
O=C(c1ccc(Cl)cc1)C(CN1CCCCC1)c1ccccc1 (stereo unspecified)	?	23µM	?	?	21µM
Cc1ccc(N=C2NC(=O)/C(=C/c3cccn3C)S2)cc1C	?	?	?	15µM	?
C=CCCN(C(CC(C)C)C(=O)OC)S(=O)(=O)c1ccccc1Br (stereo unspecified)	i	i	i[9.22 µM]	?	i
Cc1nc(N2CCN(S(=O)(=O)c3ccccc3C#N)CC2)c2c(-c3cccs3)csc2n1	18µM	?	i	?	?
CN1CCN(C(=O)c2cc3cc(Cl)ccc3[nH]2)CC1	i	i	i	i	i
C=CCSc1nnc(Cc2c(C)[nH]c3ccccc23)o1	i	i	i	i	i
O=C(C[C@@H]1C/C=C\CC[C@H](Cc2ccc(F)cc2)C(=O)OC[C@@H]2CCCN2C1=O)N[C@H](CO)Cc1ccccc1	21µM	i	?	?	i
O=C(COc1ccc(/C=N/NC(=O)C(=O)N2CCCCCC2)cc1)Nc1ccccc1Cl	i	i	i	?	18µM
N#Cc1c(N)nc2c(c1-c1ccccc1)CCC2	?	?	?	?	10µM
Cc1ccc(NC(=O)COc2cccc3c2OC(C)(C)C3)c(O)c1	i	i	i	i	18.4µM
COc1ccc(CN(C)CC(=O)NC2CCCc3ccccc32)cc1OC (stereo unspecified)	i	i	4.1µM	?	?
O=C(CSc1nncn1-c1ccccc1)NC1CCCc2ccccc21 (stereo unspecified)	i	i	?	i	?
CC(C)(C)NC(=O)CSc1nsc(SCC(=O)NC(C)(C)C)c1C#N	9.2µM	i	i	i	?
NC(=O)c1c(NC(=O)C2CCCO2)sc2c1CCCC2 (stereo unspecified)	?	i	i	i	15µM!
O=C(Nc1cccc(NC(=O)c2ccco2)c1)c1ccc([N+](=O)[O-])cc1	11.6µM	i	i	i	i
COc1ccc(-c2nc3ccc(C)cn3c2NCc2ccccc2)cc1SC1CCCCC1	?	i	i[9.22 µM]	18µM	i
O=[N+]([O-])c1ccc2c(c1)-c1ccccc1C2=NO	nt	i	i	i	?
CCOc1ccc(C(=O)OCc2cc(=O)n3nc(C4CCCCC4)sc3n2)cc1	nt	i	nt	nt	i
Cc1ccc(-n2c(C)nc3c(cnn3-c3ccccc3)c2=O)cc1	nt	?	nt	nt	16µM
O=C(CS(=O)(=O)c1ccccc1)Nc1ccc(Cl)cn1	i	i	i	i	i
